Measurements: paper PMC6602471
The full ranking holds about 1,300 sequences; the median of “log fluorescence intensity” is about 8.3, and the highest 2% start at about 12. For the sample, the highest values were picked, then their nearest neighbours and some sequences at random.

These sequences were tested against T1, ETS1 (Homo sapiens, UniProt P14921 1-441) (assay: custom PBM; custom protein-binding microarray; buffer, salt, pH and temperature not stated; high values mean tight binding). Conditions: dsDNA, one strand shown.
T1 sequence: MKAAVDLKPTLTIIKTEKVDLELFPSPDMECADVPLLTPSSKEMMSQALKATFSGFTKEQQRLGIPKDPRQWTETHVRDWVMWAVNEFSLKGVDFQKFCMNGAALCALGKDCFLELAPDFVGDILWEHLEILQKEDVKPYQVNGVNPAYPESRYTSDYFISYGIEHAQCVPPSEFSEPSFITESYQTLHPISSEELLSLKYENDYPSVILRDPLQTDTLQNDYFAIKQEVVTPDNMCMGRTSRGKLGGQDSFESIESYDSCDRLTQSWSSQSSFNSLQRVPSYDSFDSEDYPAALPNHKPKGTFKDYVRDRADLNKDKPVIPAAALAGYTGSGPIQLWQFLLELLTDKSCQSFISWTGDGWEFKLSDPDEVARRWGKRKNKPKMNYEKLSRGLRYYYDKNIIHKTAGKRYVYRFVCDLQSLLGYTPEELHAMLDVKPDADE

Sequence | binding signal
TAAAGGGAAGAAGGTTGTGGTAGTTCCGGGTATTAAGTCTTGATTCGCTTGACGCTGCTG | 8.45 log fluorescence intensity
CGGAAGTGTCGCAAACGTCGGATATCCGGTTCTTCTGTCTTGATTCGCTTGACGCTGCTG | 12 log fluorescence intensity
CCGAAGTGTCGTAAACGTCGGATATCCGGTTCTTCTGTCTTGATTCGCTTGACGCTGCTG | 12 log fluorescence intensity
GCTGCTGCGGTGCATACCCCACCGGATGTGACCCCTGTCTTGATTCGCTTGACGCTGCTG | 10.1 log fluorescence intensity
GGTAAAAGGCCCAGGGTAACACCGGAAGTGGGCTTAGTCTTGATTCGCTTGACGCTGCTG | 11.9 log fluorescence intensity
TAAACGGAAGACGGTTGTGGTAGTTCCGGGTATTAAGTCTTGATTCGCTTGACGCTGCTG | 10.1 log fluorescence intensity
GAAAAAAGGCCCAGGGTAACACCGGAAGTGGGCTTAGTCTTGATTCGCTTGACGCTGCTG | 12.1 log fluorescence intensity
GGAAATAGGCCCAGGGTAACACCGGAAGTGGGCTTAGTCTTGATTCGCTTGACGCTGCTG | 12 log fluorescence intensity
TAAAGGGAAGACGGTTGTGGTAGTTCCGGTTATTAAGTCTTGATTCGCTTGACGCTGCTG | 9.95 log fluorescence intensity
CAGCATCGGACTTCTTCCCTGAAGCAATTGATAACCGTCTTGATTCGCTTGACGCTGCTG | 8.4 log fluorescence intensity
CGGAAGTGTCGTAAACGTCGGATCTCCGGTTCTTCTGTCTTGATTCGCTTGACGCTGCTG | 8.47 log fluorescence intensity
CTGAAGTGTCGTAAACGTCGGATATCCGGTTCTTCTGTCTTGATTCGCTTGACGCTGCTG | 11.8 log fluorescence intensity
GGAAAAAGGCCCAGGGTAACACCGGAAGTGGGCTAAGTCTTGATTCGCTTGACGCTGCTG | 12.1 log fluorescence intensity
TGTCGGGTAAGGGAATGTAGATCACGTGAATGTAAAGTCTTGATTCGCTTGACGCTGCTG | 8.34 log fluorescence intensity
GTGTATAGGAACCCATCCAACACACGTGTTAAAATGGTCTTGATTCGCTTGACGCTGCTG | 8.33 log fluorescence intensity
GGAAAAAGCCCCAGGGTAACACCGGAAGTGGGCTTAGTCTTGATTCGCTTGACGCTGCTG | 12.1 log fluorescence intensity
GGAAAAAGGCCCAGGGTAACACCGGAAGTGGGCTTAGTCTTGATTCGCTTGACGCTGCTG | 12 log fluorescence intensity
GGAAAAAGGCTCAGGGTAACACCGGAAGTGGGCTTAGTCTTGATTCGCTTGACGCTGCTG | 11.8 log fluorescence intensity
TAAAGCGAAGACGGTTGTGGTAGTTCCGGGTATTAAGTCTTGATTCGCTTGACGCTGCTG | 8.48 log fluorescence intensity
GATTAATTTCTGCCCTTATTCGCACGTGCAATAACAGTCTTGATTCGCTTGACGCTGCTG | 8.3 log fluorescence intensity
GGAAAAAGGCCCAGGGTAACACCGGAAGTGGGCTGAGTCTTGATTCGCTTGACGCTGCTG | 11.9 log fluorescence intensity

Sequence | binding signal
GGAAAAAGGCCCAGGGTAAGACCGGAAGTGGGCTTAGTCTTGATTCGCTTGACGCTGCTG | 12 log fluorescence intensity
AGGAAGTGTCGTAAACGTCGGATATCCGGTTCTTCTGTCTTGATTCGCTTGACGCTGCTG | 12 log fluorescence intensity
GCTGCTACGGTGCATACCCCACCGGATGTGACCCCGGTCTTGATTCGCTTGACGCTGCTG | 10.3 log fluorescence intensity
GGAAAAAGGCCCAGGGTAACACCGGAAGTGGGCTTTGTCTTGATTCGCTTGACGCTGCTG | 12.1 log fluorescence intensity
CTGGGACTTGAACCAACTCTGCCACGTGGGTCGTTTGTCTTGATTCGCTTGACGCTGCTG | 8.34 log fluorescence intensity
CAGCATAGGACTTCCTCCCTGAAGCAATTGATAACCGTCTTGATTCGCTTGACGCTGCTG | 12.7 log fluorescence intensity
TCCGGCTACCACCTCCACCCACTTCAGGCCTTGTAGGTCTTGATTCGCTTGACGCTGCTG | 8.32 log fluorescence intensity
GGAAAAAGGCCAAGGGTAACACCGGAAGTGGGCTTAGTCTTGATTCGCTTGACGCTGCTG | 12 log fluorescence intensity
CAGCAAAGGACTTCTTCCCTGAAGCAATTGATAACCGTCTTGATTCGCTTGACGCTGCTG | 8.31 log fluorescence intensity
TAAAGGGAAGACTGTTGTGGTAGTTCCGGGTATTAAGTCTTGATTCGCTTGACGCTGCTG | 8.36 log fluorescence intensity
GCTGCTGCGGTGCATACCCCACCGGATGTGACCCGGGTCTTGATTCGCTTGACGCTGCTG | 10.2 log fluorescence intensity
GGAAAAAGGCCCAGGATAACACCGGAAGTGGGCTTAGTCTTGATTCGCTTGACGCTGCTG | 12.2 log fluorescence intensity
CACAATTTTTACAGTAATGTAGCACGCGTAAATCCTGTCTTGATTCGCTTGACGCTGCTG | 8.32 log fluorescence intensity
TAAAGGGAAGACGGTTGTGGTAGTTCCGGGTATTACGTCTTGATTCGCTTGACGCTGCTG | 8.47 log fluorescence intensity
GGAAACAGGCCCAGGGTAACACCGGAAGTGGGCTTAGTCTTGATTCGCTTGACGCTGCTG | 11.8 log fluorescence intensity
CGGAACTGTCGTAAACGTCGGATATCCGGTTCTTCTGTCTTGATTCGCTTGACGCTGCTG | 11.8 log fluorescence intensity
CGGAAGTGTCGTAACCGTCGGATATCCGGTTCTTCTGTCTTGATTCGCTTGACGCTGCTG | 11.9 log fluorescence intensity
CGGAAGTGTCTTAAACGTCGGATATCCGGTTCTTCTGTCTTGATTCGCTTGACGCTGCTG | 11.6 log fluorescence intensity
TCCGGCTACCAGCTCCACCCACTTCAGGCCTTGTAGGTCTTGATTCGCTTGACGCTGCTG | 8.36 log fluorescence intensity
ACTGCTGCGGTGCATACCCCACCGGATGTGACCCCGGTCTTGATTCGCTTGACGCTGCTG | 10.4 log fluorescence intensity
GGAAAAAGGCACAGGGTAACACCGGAAGTGGGCTTAGTCTTGATTCGCTTGACGCTGCTG | 12.1 log fluorescence intensity

Sequence | binding signal
CGGAAGTGTCGTAAACGTCGGATATCCGGTTCTGCTGTCTTGATTCGCTTGACGCTGCTG | 11.8 log fluorescence intensity
GGAAAAAGGCCGAGGGTAACACCGGAAGTGGGCTTAGTCTTGATTCGCTTGACGCTGCTG | 12 log fluorescence intensity
GGAAAACGGCCCAGGGTAACACCGGAAGTGGGCTTAGTCTTGATTCGCTTGACGCTGCTG | 12 log fluorescence intensity
TAAAGGTAAGACGGTTGTGGTAGTTCCGGGTATTAAGTCTTGATTCGCTTGACGCTGCTG | 8.54 log fluorescence intensity
GATTAATTTCTGCCCTTTTTCGCACGTGCCATAACAGTCTTGATTCGCTTGACGCTGCTG | 8.42 log fluorescence intensity
GCTGCAGCGGTGCATACCCCACCGGATGTGACCCCGGTCTTGATTCGCTTGACGCTGCTG | 10.4 log fluorescence intensity
CGGAAGTGTCGTAAACTTCGGATATCCGGTTCTTCTGTCTTGATTCGCTTGACGCTGCTG | 11.9 log fluorescence intensity
TAAAGGGAAGACGGTTGTAGTAGTTCCGGGTATTAAGTCTTGATTCGCTTGACGCTGCTG | 8.81 log fluorescence intensity
CACAATTTTTACAGTAATGGAGCACGCGTAACTCCTGTCTTGATTCGCTTGACGCTGCTG | 8.32 log fluorescence intensity
GGAAAAAGGCCCAGGGTAACACCGGAAGTGGGTTTAGTCTTGATTCGCTTGACGCTGCTG | 12 log fluorescence intensity
TACTGACTTATATATGCGAGTGCACATGAATAGACCGTCTTGATTCGCTTGACGCTGCTG | 8.33 log fluorescence intensity
CGGAAGTGTCGTAAACGTCGGATATCCGGTACTTCTGTCTTGATTCGCTTGACGCTGCTG | 11.8 log fluorescence intensity
GGAAAAAGGCCCAGGCTAACACCGGAAGTGGGCTTAGTCTTGATTCGCTTGACGCTGCTG | 12.1 log fluorescence intensity
GGAAAAAGGCCCTGGGTAACACCGGAAGTGGGCTTAGTCTTGATTCGCTTGACGCTGCTG | 12 log fluorescence intensity
GGAAAAAGGCCCAGGGTAACGCCGGAAGTGGGCTTAGTCTTGATTCGCTTGACGCTGCTG | 10.7 log fluorescence intensity
GGAAAAAGGCCCAGGGTAACACCGGAAGTGGGCTCAGTCTTGATTCGCTTGACGCTGCTG | 12 log fluorescence intensity
GGGAAGTGTCGTAAACGTCGGATATCCGGTTCTTCTGTCTTGATTCGCTTGACGCTGCTG | 11.9 log fluorescence intensity
TAAAGGGAAGACGGTTCTGGTAGTTCCGGGTATTAAGTCTTGATTCGCTTGACGCTGCTG | 8.63 log fluorescence intensity
CGGAAGTGTCGTAAACGTCGGATATCCGGTTATTCTGTCTTGATTCGCTTGACGCTGCTG | 12.1 log fluorescence intensity
CGGAAGTGTCGTAAATGTCGGATATCCGGTTCTTCTGTCTTGATTCGCTTGACGCTGCTG | 11.9 log fluorescence intensity
GAGCATAGGACTTCTTCCCTGAAGCAATTGATAACCGTCTTGATTCGCTTGACGCTGCTG | 8.32 log fluorescence intensity

Sequence | binding signal
GTGTATAGGATCCCATCGAACACACGTGTTAAAATGGTCTTGATTCGCTTGACGCTGCTG | 8.36 log fluorescence intensity
CGGAAGTGTCGTAAACGTCGCATATCCGGTTCTTCTGTCTTGATTCGCTTGACGCTGCTG | 12.2 log fluorescence intensity
TCCTGCTACCAGCTCCACCCACTTCAGGCCTTGTAGGTCTTGATTCGCTTGACGCTGCTG | 8.42 log fluorescence intensity
GCTGCTGCGGTGCATACCCCACCGGATGTGACCCAGGTCTTGATTCGCTTGACGCTGCTG | 10.3 log fluorescence intensity
GGAAAAAGGCCCAGGTTAACACCGGAAGTGGGCTTAGTCTTGATTCGCTTGACGCTGCTG | 12 log fluorescence intensity
GGAAAAAGGCCCACGGTAACACCGGAAGTGGGCTTAGTCTTGATTCGCTTGACGCTGCTG | 12.2 log fluorescence intensity
CGGAAGAGTCGTAAACGTCGGATATCCGGTTCTTCTGTCTTGATTCGCTTGACGCTGCTG | 11.8 log fluorescence intensity
GGAAAAAGGCCCATGGTAACACCGGAAGTGGGCTTAGTCTTGATTCGCTTGACGCTGCTG | 11.9 log fluorescence intensity
GGAAAAAGGCCCAGGGTCACACCGGAAGTGGGCTTAGTCTTGATTCGCTTGACGCTGCTG | 11.9 log fluorescence intensity
TCCGGCTACCAGCTCCACCCACTTCAGGCCTTATAGGTCTTGATTCGCTTGACGCTGCTG | 8.46 log fluorescence intensity
GGCAAAAGGCCCAGGGTAACACCGGAAGTGGGCTTAGTCTTGATTCGCTTGACGCTGCTG | 11.7 log fluorescence intensity
GGAAAAAGGCCCAGGGTAACACCGTAAGTGGGCTTAGTCTTGATTCGCTTGACGCTGCTG | 8.34 log fluorescence intensity
CGGAAGTGTCGTAAACGTCGGACATCCGGTTCTTCTGTCTTGATTCGCTTGACGCTGCTG | 12.6 log fluorescence intensity
GCTGCTGCGGTACATACCCCACCGGATGTGACCCCGGTCTTGATTCGCTTGACGCTGCTG | 10.5 log fluorescence intensity
TAAAGGGAAGACGGTTGTGGTAGTTCCGGGCATTAAGTCTTGATTCGCTTGACGCTGCTG | 8.59 log fluorescence intensity
TAAAGGGAAGACGGTTGTGGTAGTTACGGGTATTAAGTCTTGATTCGCTTGACGCTGCTG | 8.37 log fluorescence intensity
CGGAAGTGTCGAAAACGTCGGATATCCGGTTCTTCTGTCTTGATTCGCTTGACGCTGCTG | 12 log fluorescence intensity
TAAAGGGAAGACCGTTGTGGTAGTTCCGGGTATTAAGTCTTGATTCGCTTGACGCTGCTG | 8.5 log fluorescence intensity
